# CYP2C9 inh – human CYP2C9 inhibition | CYP2C9 Supersomes, luciferin-H conversion, luminescence | inhibition, % at 5 µM | actives 20% (n = 96,000) | AID 777;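 active = blocking of liver enzyme CYP2C9 beyond about 50% at 5 µM, limit read from the data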
# CYP2C19 act – activators of human cytochrome P450 2C19; P33261; recombinant CYP2C19, luciferin-H EGE luminescence; hits give high values; 0 = fully inhibited enzyme, 1 = untreated enzyme; activation factor at 5 µM; 96,000 tested, under 10 active; AID 1025;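 active = activation factor of at least 2 at 5 µM in the primary screen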;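 also: 0 = wells with 2.5 mM tranylcypromine and 1 = vehicle-only wells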
# CYP2C19 inhib – human CYP2C19 inhibition | inhibition, % at 5 µM | actives 21% (n = 96,000) | CYP2C19 Supersomes, luciferin-H EGE luminescence, 30 min | AID 778;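 active = CYP2C19 inhibition above a set limit at 5 µM in the primary screen, cut at about 50% in these data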;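 also: plate controls were negative control wells for no effect and 2.5 mM tranylcypromine positive control for full effect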
# Cav32 inh – inhibitors of human Cav3.2 T-type calcium channel. O95180. Cav3.2-expressing cells, Fluo-4 calcium fluorescence FDSS; hits give low values. B-score at 10 µM. actives 4% (n = 100,000). AID 449739;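 active = single-dose well whose peak fluorescence ratio is a statistical outlier from its plate by either plate-standardised score or position-corrected B-score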
# CYP2C9 activ – CYP2C9 (human) activation; P11712; recombinant CYP2C9, luciferin-H conversion, luminescence; hits give high values; factor 1 = untreated enzyme, 0 = blocked; activation factor at 5 µM; actives 1.4% (n = 96,000); AID 1024;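 active = activation factor of 2 or more for CYP2C9 at a 5 µM dose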;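 also: 0 = sulfaphenazole-blocked wells and 1 = vehicle-only wells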
# An asterisk follows results filed as active; . = not tested or not shown. This is a sample that favours compounds with a hit; in the whole collection about 27% have one here.
SMILES,CYP2C9 inh,CYP2C19 act,CYP2C19 inhib,Cav32 inh,CYP2C9 activ
Cc1ccc(S(=O)(=O)N2CCN(C(=O)N(c3ccccc3)c3ccccc3)CC2)cc1,52*,0.5,51*,-1.2,0.5
O=C(CSc1nnc(CCc2nc3ccccc3[nH]2)n1-c1ccccc1)NCc1ccccc1,.,.,.,-0.86,.
CC(C)(C)c1ccc(CSc2nnc(-c3ccccn3)n2Cc2ccco2)cc1,93*,0.3,73*,.,0.1
CCN1CCN(C(=O)c2cc3cc4cc(OC)ccc4nc3s2)CC1,31,0.8,16,.,0.7
CC1CCC(C(=O)NC(C(=O)NCCN2CCC(C)CC2)C(C)C)CC1 (stereo unspecified),2,1.1,-7,0.93,1
CCCc1cc2c(cc1NC(=O)c1ccccc1C)OCO2,28,0,95*,0.31,0.7
CCOc1cc(C(=O)CCC(=O)OCC(=O)N2c3ccccc3NC(=O)C2(C)C)ccc1O,12,0.7,30,-2.4,0.9
CC1CCCN(C(=S)NCCc2ccccc2)C1 (stereo unspecified),19,0.6,42,0.64,0.8
CC(C)OC(=O)CSc1nnc(-c2cnccn2)n1-c1ccc(Cl)cc1,36,0.6,37,-0.2,0.6
O=C1CC(NCc2cccs2)C(=O)N1c1ccc(Cl)cc1 (stereo unspecified),-3,0.6,42,0.71,1
COc1ccc2c(c1)C(=O)/C(=C/C=C/c1ccccc1)CC2,.,.,.,-4.7*,.
Cc1ccc(NC2=Nc3ccccc3CS2)cc1,13,0.5,51*,-0.093,0.9
CCCc1nc(C)c2c(=O)[nH]c(-c3cc(S(=O)(=O)N4CCN(CC)CC4)ccc3OCC)nn12,.,.,.,-0.037,.
O=C(c1ccc(S(=O)(=O)NCC2CCCO2)cc1)N1CCc2ccccc21 (stereo unspecified),23,0.9,11,0.41,0.8
COC(=O)C1=C(C)NC(C)=C(C(=O)OC)C1c1ccc2ccccc2n1,50*,0.2,77*,-0.72,0.5
CCCCOc1ccc(CN(C)c2ncnc(N)n2)cc1,.,.,.,-1.1,.
CSc1nc(C)cc(NC(N)=O)n1,-11,0.9,7,-0.41,1.1
COC(=O)C1=C(C)N(C)C(=O)NC1c1ccccc1 (stereo unspecified),13,0.9,6,0.7,0.9
CCC(CC)C(=O)NCCc1ccc(OC)c(OC)c1,-6,1,5,0.059,1.1
c1ccc2[nH]c(N3CCOCC3)nc2c1,-24,1.2,-16,-0.77,1.2
CCOC(=O)c1ccccc1NC(=O)/C=C/c1cc(OC)c(OC)c(OC)c1,-12,1.1,-7,-1.5,1.1
O=C(C1CCCCC1)N(Cc1ccccc1)c1ccccn1,-16,1,4,.,1.2
COc1ccc(N2CCN(c3nc4c(c(=O)n(C)c(=O)n4C)n3CCCc3ccccc3)CC2)cc1,25,0.9,13,-0.032,0.8
COc1ccc(-n2c(=S)[nH]c3cc(C(=O)NCc4ccco4)ccc3c2=O)cc1OC,-4,1,-4,0.38,1
C=C(C)C1CCC(C)=C1CC(C)(C)/C=N\n1cnnc1 (stereo unspecified),63*,0.1,86*,-0.039,0.4
SMILES,CYP2C9 inh,CYP2C19 act,CYP2C19 inhib,Cav32 inh,CYP2C9 activ
CC1(C)CC(=O)C2=C(C1)Oc1nc3ccccc3cc1C2C(C#N)C#N (stereo unspecified),60*,0.7,26,1.7,0.4
COC(=O)C1=C(CN2CCc3ccccc32)NC(=O)NC1c1cc(C)ccc1C (stereo unspecified),-9,1,2,.,1.1
CC(=O)Nc1ccccc1-c1nc2ccccc2nc1OCC(=O)c1ccc2ccccc2c1,68*,0.8,20,-1.4,0.3
CCCN1C=CC(=C/C=C(\C#N)C(=O)OCC)C=C1,36,1,-3,-3,0.6
Cc1ccc(O)c(Sc2cc(C)ccc2O)c1,96*,0,97*,.,0
Cc1nn(CCOc2ccccc2)c(=O)n1-c1c(F)cccc1F,-53,0.1,85*,.,1.5
CC(=O)Nc1ccc(C(=O)OCC(=O)N(Cc2ccccc2)C(C)(C)C)cc1,71*,0.2,79*,-1.2,0.3
Cc1ccc(Cn2c(Cc3ccccc3)nc3ccccc32)cc1,44,0.6,41,-5*,0.6
Cc1ccc(S(=O)(=O)c2c(N)n(/N=C/c3ccco3)c3nc4ccccc4nc23)cc1,84*,0.3,68*,-2.1,0.2
Oc1ccccc1-c1nc(N2CCN(Cc3ccccc3)CC2)c2ccccc2n1,74*,0.3,65*,-0.54,0.3
COc1ccc(C)cc1NC(=O)CN1CCN(c2ccccc2F)CC1,34,0.3,70*,.,0.7
CCn1c(=O)cc(SCC(=O)Nc2ccc3c(c2)OCCO3)c2ccccc21,-101,0.4,61*,-2.3,2*
CCOC(=O)N1CCN(C(=O)C(NC(=O)c2ccc(CC)cc2)C(C)C)CC1 (stereo unspecified),-7,1.2,-16,0.25,1.1
CC(=O)N1CCC(N(C(=O)Nc2c(F)cccc2F)C(C)C)CC1,-14,1.2,-16,0.25,1.1
CCn1c(SCC(=O)N2CCOCC2)nc2c(c1=O)SC(C)C2 (stereo unspecified),.,.,.,1.4,.
O=C(NC12CC3CC(CC(C3)C1)C2)N1CCC(O)(c2ccc3c(c2)OCO3)CC1,-5,0.6,43,-0.24,1.1
CCc1ccc(NC(=O)NCCN2CCc3ccccc3C2)cc1,.,.,.,-2.8,.
Cc1ccc(S(=O)(=O)CC(C)N2CCN(C3CCCCC3)CC2)cc1 (stereo unspecified),.,.,.,1.4,.
Cc1ccc(-n2nnnc2SCC(=O)Nc2nc(-c3ccc(F)cc3)cs2)cc1C,52*,0.7,30,.,0.5
Cc1cc(Cl)c(S(=O)(=O)N/N=C/c2ccc3c(c2)OCO3)c(Cl)c1,96*,0.6,39,.,0
OCCCc1nc2n(n1)C(c1ccccc1Cl)C=C(c1cccs1)N2 (stereo unspecified),51*,0.6,39,-1.5,0.5
CC1=C(C(=O)Nc2ccccn2)C(c2cccnc2)n2nnnc2N1 (stereo unspecified),4,1,2,1.3,1
CC1Cc2ccccc2N1S(=O)(=O)c1cnc[nH]1 (stereo unspecified),98*,0.1,92*,0.94,0
CCc1nc(SC)[nH]c(=O)c1C,16,0,95*,0.55,0.8
COCc1nc2ccccc2n1CCOc1ccccc1OC,16,0.4,60*,-0.41,0.8
CCOC(=O)C1C(=O)CC(O)(c2ccccc2)CC1c1ccccc1 (stereo unspecified),82*,0.3,73*,.,0.2
Cc1cc(C)c(NC(=O)CSc2nnc(-c3ccncc3)n2Cc2ccco2)c(Cl)c1,92*,0.2,79*,1.2,0.1
CC(NC(=O)C(=O)NN=C1CCCCCCC1)c1ccccc1 (stereo unspecified),-7,1.1,-7,-0.075,1.1
C(=N\N1CCN(Cc2cccc3ccccc23)CC1)/c1ccco1,-26,0.5,50*,-2.1,1.3
